# Reference: ChEMBL document CHEMBL3988442, “University of Dundee, Small-Polar-MMV Screening Library” (2021)
# About 1,000 (1.4%) of roughly 69,000 compounds showed an effect of 50% or more. This is one part of a sample in which strong results are shown more often than they occur.
# Test system: Leishmania donovani
# Assay: Leishmania intramacrophage assay
# Assay type: functional, organism-based
# Parameters: scale not given: in the data most compounds retested in dose-response had high values
compound,measurement,setting,value
COc1ccc(CN2CCCCC2c2n[nH]cc2-c2cc(C)no2)cc1.Cl (centres undefined),Percent Effect,"30.3 µM, […]",-16.67%
CCn1ncc2c1CCCC2NCc1cc(OC)cc(OC)c1 (centres undefined),Percent Effect,30 µM,1.972%
Cc1cc(CNC(=O)NCCOc2ccc(F)c(F)c2)on1,Percent Effect,"30.3 µM, […]",0.6606%
Cc1nccc(CNC(=O)NCCOc2ccc(F)c(F)c2)n1,Percent Effect,"30 µM, 30.03 µM",3.237%
Cc1nc(C2(O)CCCNCC2)sc1CCOc1ccc(F)cc1.Cl (centres undefined),Percent Effect,"30.3 µM, […]",8.294%
Cc1nc(C2(O)CCCNCC2)sc1CCOc1ccc(F)c(F)c1.Cl (centres undefined),Percent Effect,"30.3 µM, […]",85.82%
CC1(C(=O)NCc2cccnc2Oc2ccc(F)c(F)c2)CCCNC1 (centres undefined),Percent Effect,"30.3 µM, […]",-16.47%
CC(=O)NCc1nnn2c1CN(c1ncc(C)cn1)CCC2,Percent Effect,"30.3 µM, […]",22.68%
O=C(NC[C@]12COC[C@H]1CN(Cc1nccs1)C2)c1cscn1.O=C(O)C(F)(F)F,Percent Effect,"30.3 µM, […]",14.84%
Cc1cc(C)c2ncc(C#N)c(NC3CCN(CC(N)=O)CC3)c2c1,Percent Effect,"30.3 µM, […]",5.1%
O=C(c1cc(-c2cn[nH]c2)nc2cc(F)ccc12)N1CCS(=O)(=O)CC1,Percent Effect,"30.3 µM, […]",4.667%
CCOC(=O)c1ccc(NC(=O)c2cc3c([nH]c2=O)CCCC3)cc1,Percent Effect,"30.3 µM, […]",34.55%
Cc1ccccc1CC1(CO)CCCN(c2ncncc2C(C)C)C1 (centres undefined),Percent Effect,"30.3 µM, […]",60.98%
CC(C)Nc1cccc(C(=O)NCC(O)c2cccc(F)c2)c1 (centres undefined),Percent Effect,"30.3 µM, […]",8.412%
CN1CC(=O)N(c2ccccc2)CC12CCN(C(=O)c1cnccn1)C2.O=C(O)C(F)(F)F (centres undefined),Percent Effect,"30.3 µM, […]",4.293%
c1ccc(OCCCNCc2cccs2)nc1,Percent Effect,"30.3 µM, […]",58.66%
Cc1ccc(-c2cc(C(F)(F)F)nc(N3CCOCC3)n2)s1,Percent Effect,"30.3 µM, […]",2.404%
CCOc1ccc(C(C)Nc2ncnc3c2CCNC3)cc1OCC (centres undefined),Percent Effect,"30.3 µM, […]",19.33%
COc1ccc2c(c1)OCC(Cc1ccc(C)nc1N)C2 (centres undefined),Percent Effect,"30.3 µM, […]",-0.8362%
Cn1ccc(NC(=O)Cc2ccccc2F)n1,Percent Effect,"30.3 µM, […]",-10.05%
FC1(F)CCN(Cc2cccnc2)CC12CCN(c1ccccn1)C2.O=C(O)C(F)(F)F.O=C(O)C(F)(F)F.O=C(O)C(F)(F)F (centres undefined),Percent Effect,"30 µM, 30.03 µM",38.27%
Cn1cc(-c2nnn3c2COC(CNC(=O)c2cccs2)C3)cn1 (centres undefined),Percent Effect,"30.3 µM, […]",37.28%
CCCc1cc(C(=O)N2CCOC(c3nc(-c4cccs4)no3)C2)no1 (centres undefined),Percent Effect,"30 µM, 30.03 µM",23.21%
CS(=O)(=O)N1CCO[C@@H]2CN(C(=O)C3CCOC3)CC[C@@H]2C1 (some centres undefined),Percent Effect,"30.3 µM, […]",29.21%
C/N=C1/c2cc3cc(OC)ccc3n2CCN1Cc1ccccc1.Cl,Percent Effect,"30.3 µM, […]",64.09%
CN(C)c1ccnc(N2CCC(NCCOc3ccccc3)CC2)n1,Percent Effect,"30.3 µM, […]",79.37%
Cc1ccsc1CN1CC2(CCN(C(=O)C3CC3)CC2)CC1C(=O)O (centres undefined),Percent Effect,"30.3 µM, […]",49%
COc1ccc(CN2C[C@@H](CN(C)C)[C@@H](CO)C2)cc1CN1CCCC1,Percent Effect,"30.3 µM, […]",7.971%
O=C(c1ccc(F)c(F)c1)N1CCCCC1c1nc[nH]n1 (centres undefined),Percent Effect,"30.3 µM, […]",-8.926%
CC(C)CNc1nc2c(cc1C(=O)NCC1CC1)CCNCC2,Percent Effect,"30.3 µM, […]",79%
Cc1cc(Nc2ncccn2)nc(C2CCCN(CCO)C2)n1 (centres undefined),Percent Effect,"30.3 µM, […]",24.35%
CCC(CNc1ncnc2oc(C)nc12)Cc1ccccc1 (centres undefined),Percent Effect,"30.3 µM, […]",45.54%
Cc1noc(C)c1-c1cncc(C2CCCN2Cc2cn(C)cn2)n1 (centres undefined),Percent Effect,"30.3 µM, […]",19.34%
Cc1ccc(S(=O)(=O)N2CCN(CCC(N)=O)CC2)s1,Percent Effect,"30.3 µM, […]",13.04%
CCCc1nnnn1Cc1cn2c(C)cccc2n1,Percent Effect,"30.3 µM, […]",19.02%
CC(Nc1ncnc2c1CCNC2)c1ccc(C(C)(C)C)cc1 (centres undefined),Percent Effect,"30.3 µM, […]",88.55%
CC(=O)N1CCC2(CC1)CN(C(=O)[C@@H]1CSCN1)c1ccc(Cl)cc12.O=C(O)C(F)(F)F,Percent Effect,"30.3 µM, […]",42.29%
Cc1ccccc1C(=O)N1CC[C@H](O)[C@@H](N2CCOCC2)CC1,Percent Effect,"30.3 µM, […]",5.268%
COc1ccccc1NCC(=O)NCc1scnc1C,Percent Effect,"30.3 µM, […]",29.29%
O=C(C(C1CC1)C1CC1)N1CCC(n2ccnn2)CC1,Percent Effect,"30.3 µM, […]",12.14%
CCCc1noc(C2CCN(S(=O)(=O)c3cccs3)CC2)n1,Percent Effect,"30.3 µM, […]",12.47%
C/N=C1\c2cc3cc(OC)ccc3n2CCN1C.Cl,Percent Effect,"30.3 µM, […]",10.14%
CS(=O)(=O)N1CCO[C@@H]2CN(C(=O)N3CCCC3)CC[C@@H]2C1,Percent Effect,"30.3 µM, […]",57.39%
CCc1cc(N2CCC(NCCc3ccc(C)o3)CC2)nc(C)n1,Percent Effect,"30.3 µM, […]",9.521%
c1cc2nc(C3CCNCC3)nn2cc1NC1CCC1,Percent Effect,"30.3 µM, […]",33.34%
Cc1[nH]c2ccccc2c1CCNc1ncnc2c1CCNCC2,Percent Effect,"30.3 µM, […]",16.03%
CO[C@@H]1CCN(C(=O)c2cc(C)on2)C[C@@H]1Cc1ccccc1,Percent Effect,"30.3 µM, […]",52.23%
O=C(O)C(F)(F)F.O=C(c1cccc(Cl)c1)N1CC[C@H]2[C@H]1CCN2CC1CCOCC1,Percent Effect,"30 µM, 30.03 µM",39.19%
CCCOc1cc(C)ccc1NC(=O)NCCNC(=O)C(C)C,Percent Effect,"30.3 µM, […]",-16.43%
O=C1CC[C@H](C(=O)N(Cc2cccc(Br)c2)C2CC2)N1,Percent Effect,"30.3 µM, […]",50.36%
Cc1nc(-c2cccc(N3CCC(N[C@@H]4CCOC4)CC3)c2)cs1,Percent Effect,"30.3 µM, […]",-5.486%
CNC(=O)N1CC[C@@H]2CN(Cc3cccc(OC)c3)S(=O)(=O)[C@@H]2CC1,Percent Effect,"30.3 µM, […]",61.69%
Cc1nc(C(C)Nc2ncnc3c2CCNCC3)c(C)s1 (centres undefined),Percent Effect,"30.3 µM, […]",9.224%
CCCOCCn1ncc(N2CCc3ccccc3C2)cc1=O,Percent Effect,"30.3 µM, […]",-24.62%
Cc1ccc(OC2(C(=O)O)CCN(C(=O)c3cccc(F)c3)CC2)cn1,Percent Effect,"30.3 µM, […]",-5.312%
CC1(C)Cc2c(cnn2-c2ccccc2)C(NC2CCSCC2)C1 (centres undefined),Percent Effect,"30.3 µM, […]",17.91%
O=C(c1cnn2c1OCCC2)N1CCC(Cc2ccccc2)CC1,Percent Effect,"30.3 µM, […]",-34.88%
CCN(CC)C(=O)c1nnn(Cc2ccccc2)c1OC,Percent Effect,"30 µM, 30.03 µM",-25.11%
Cc1ccsc1CNCCCOc1ccccn1,Percent Effect,"30.3 µM, […]",-17.78%
CCSCC(C)NCc1ccccc1-n1ccnc1 (centres undefined),Percent Effect,"30.3 µM, […]",-5.681%
COc1ccc(CN2CCC3(CC2)CN(c2ccccn2)CCO3)cc1.O=C(O)C(F)(F)F.O=C(O)C(F)(F)F,Percent Effect,"30.3 µM, […]",-28.76%
O=C1COc2c(cccc2C(=O)N2CCCC(n3cccn3)C2)N1 (centres undefined),Percent Effect,"30.3 µM, […]",-19.69%
CCO[C@H]1CO[C@@]2(CCCN(Cc3nc(C)cs3)C2)C1.O=C(O)C(F)(F)F,Percent Effect,"30 µM, 30.03 µM",20.53%
Cc1cc(=O)[nH]c(-n2nc(C)c(CCC(=O)Nc3nc(C)cs3)c2C)n1,Percent Effect,"30.3 µM, […]",59.04%
Cc1ccnc(N2CCC(NCCOc3ccccc3)CC2)n1,Percent Effect,"30.3 µM, […]",18.71%
CC(C)[C@H]1CN(CCCO)C[C@@H]1NC(=O)CCC(F)(F)F,Percent Effect,"30.3 µM, […]",-10.59%
c1nc(CCNc2nc(C3CC3)nc3c2CCNCC3)c[nH]1,Percent Effect,"30.3 µM, […]",9.64%
COc1cccc(Nc2nc(C3CCCNC3)c3sc(C)c(C)n23)c1.Cl (centres undefined),Percent Effect,"30.3 µM, […]",20.11%
Cc1ccc2c(n1)N(CCN(C)C)CCN(C(=O)c1cscn1)C2.O=C(O)C(F)(F)F.O=C(O)C(F)(F)F,Percent Effect,"30.3 µM, […]",4.389%
Cc1cc(C)n(CC2CCCN2CC(=O)N(C)Cc2ccc(C)o2)n1 (centres undefined),Percent Effect,"30.3 µM, […]",94.04%
O=C(O)C(F)(F)F.O=C(c1ccccc1)N1CCCC2(CCN2Cc2cccc(F)c2)C1 (centres undefined),Percent Effect,"30.3 µM, […]",54.88%
Cn1ccnc1CN1CCC(F)(F)C2(CCN(c3cnccn3)C2)C1.O=C(O)C(F)(F)F (centres undefined),Percent Effect,"30.3 µM, […]",-10.04%
CCCOC(C)C(=O)NCc1cc2n(n1)CCCN(C1CCCCC1)C2 (centres undefined),Percent Effect,"30.3 µM, […]",20.03%
COc1ccc(C)cc1NC(=O)Nc1cnc(N2CCN(C)CC2)nc1,Percent Effect,"30 µM, 30.03 µM",50.02%
COc1ccc2nnc(C(=O)NC3CCCC3)nc2c1,Percent Effect,"30.3 µM, […]",8.289%
CCCS(=O)(=O)N1CCC2(CC1)CN(c1ccccn1)CCO2.O=C(O)C(F)(F)F,Percent Effect,"30 µM, 30.03 µM",10.12%
CS(=O)(=O)Cc1ccc(Cl)cc1NCc1cccc(F)c1F,Percent Effect,"30.3 µM, […]",15.72%
CS(=O)(=O)Cc1ccccc1NCc1cc(Cl)ccc1Cl,Percent Effect,"30.3 µM, […]",50.41%
CS(=O)(=O)Cc1ccc(Cl)cc1NCc1ccccc1F,Percent Effect,"30.3 µM, […]",17.75%
CC(O)CN1CCN(C(=O)c2ccc(N(C)C)nc2)CC1 (centres undefined),Percent Effect,"30 µM, 30.03 µM",21.97%
Cn1ncc(C(=O)N2CCCC(n3cccn3)C2)c1C1CC1 (centres undefined),Percent Effect,"30 µM, 30.03 µM",-6.982%
COc1ncccc1NC(=O)N(Cc1ccc(C)o1)C1CC1,Percent Effect,"30 µM, 30.03 µM",53.3%
COc1ncccc1NC(=O)N(Cc1ccco1)C1CC1,Percent Effect,30 µM,6.992%
CCN(C(=O)Nc1cccnc1OC)C1CC1,Percent Effect,"30 µM, 30.03 µM",22.39%
O=C1CCc2cc(OCCN3CCc4cncnc4C3)ccc2N1,Percent Effect,"30.3 µM, […]",41.19%
Cc1cc(C(=O)N2C[C@@H]3[C@@H](CN(C)CCc4ccccn4)[C@@H]3C2)c(C)o1,Percent Effect,"30.3 µM, […]",-26.53%
Cc1cc(C(=O)N2C[C@@H](C(=O)O)[C@H](c3ccccc3C)C2)c(C)o1,Percent Effect,"30 µM, 30.03 µM",-7.821%
CN(Cc1cccc(OC(F)(F)F)c1)Cc1cnn(C)c1,Percent Effect,"30.3 µM, […]",10.05%
Cc1c(CNCc2nn(-c3ccccc3)c3c2CCC3)cc(C#N)n1C,Percent Effect,"30.3 µM, […]",49.86%
CCOc1ccc(C(=O)CCC(=O)N(C)Cc2noc(C)n2)cc1C,Percent Effect,"30.3 µM, […]",4.933%
Cc1ccc2c(ccn2CC(=O)NC[C@@H]2CCCN3CCCC[C@H]23)c1,Percent Effect,"30 µM, 30.03 µM",26.96%
Cc1cc(=O)[nH]c(-n2nc(C)c(CCC(=O)NCC(C)C)c2C)n1,Percent Effect,"30.3 µM, […]",15.57%
COc1cccc(CNC(=O)c2cc(C)nc(N3CCCC3)n2)c1,Percent Effect,"30.3 µM, […]",4.164%
Cc1nc(CN2CCCC2c2[nH]ncc2C(=O)N(C)C)cs1 (centres undefined),Percent Effect,"30.3 µM, […]",17.56%
Cc1cc2nc(C(C)C)cc(N3CCC(Oc4ncccn4)CC3)n2n1,Percent Effect,"30.3 µM, […]",83.06%
Cc1n[nH]c(SCCNC2CCN(c3nc4ccccc4s3)CC2)n1,Percent Effect,"30.3 µM, […]",6.253%
COc1ccccc1N1CCN(C(=O)CSCC2CC2)C(C)C1 (centres undefined),Percent Effect,"30.3 µM, […]",-23.1%
COCCN1CC[C@H]2CN(Cc3ccc(C)s3)C[C@@H]2C1=O.O=C(O)C(F)(F)F,Percent Effect,"30.3 µM, […]",-9.099%
CC(Cc1cccc(F)c1)C(=O)NS(=O)(=O)c1ccc(F)cc1 (centres undefined),Percent Effect,"30.3 µM, […]",5.076%
CC(CN1CCOCC1)NC(=O)c1cccc2cn[nH]c12 (centres undefined),Percent Effect,"30.3 µM, […]",18.62%
CN(C)C(=O)c1cc2ncc(C(=O)NC3CCCC3)cc2n1C,Percent Effect,"30.3 µM, […]",-2.053%
Cc1ncccc1CNC1CCCN(Cc2noc(C3CC3)n2)C1 (centres undefined),Percent Effect,30 µM,51.55%
Cc1ccsc1CNC1CCCN(Cc2noc(C3CC3)n2)C1 (centres undefined),Percent Effect,30 µM,29.68%
Cc1ccc(CNC2CCCN(Cc3noc(C4CC4)n3)C2)s1 (centres undefined),Percent Effect,30 µM,1.737%
